This is a sample that favours compounds with a hit; in the whole collection about 17% have one here.
DT40 TDP1 CPT = qHTS for Inhibitors of human tyrosyl-DNA phosphodiesterase 1 (TDP1): qHTS in cells in presence of CPT. 420,000 tested, 12% active. Potency, µM (series often up to 46.2 µM), hits mostly inhibitors. chicken DT40 Tdp1-/-;hTDP1 cells + 20 nM CPT, ATP luminescence, 48 h; further: nearly all actives have a fitted effect of over 55% in size
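Cell growth measured by CellTiter-Glo luminescence after a minimum 48 h, 37 C compound exposure with 20 nM CPT in Tdp1-knockout DT40 cells stably expressing hTDP1, seeded 400/well; qHTS titration format.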
HT1080 IDH1KD tx = qHTS for induction of synthetic lethality in tumor cells producing 2HG: qHTS for the HT-1080-IDH1KD cell line | 360,000 tested, 2% active | AID 686971, 2013 | Potency, µM (titrated, usually from 46.1 µM), most hits filed as cytotoxic | HT-1080 IDH1 knockdown viability, ATP luminescence, 48 h
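% activity derives from luminescence (CellTiter-Glo), normalised to DMSO and no-cell wells. HT-1080-IDH1KD cells, 750/well, had 48 h compound exposure at 37 °C.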
TDP1 cell noCPT = qHTS for Inhibitors of human tyrosyl-DNA phosphodiesterase 1 (TDP1): qHTS in cells in absence of CPT. DT40 Tdp1-/- hTDP1 cells, no CPT, ATP luminescence, 48 h. Potency, µM (titrated, usually from 46.2 µM), hits mostly inhibitors. 420,000 tested, 15% active. AID 686978, 2013; further: nearly all actives have a fitted effect of over 55% in size
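Growth kinetics read by CellTiter-Glo luminescence after ≥48 hr at 37 °C. Cells: DT40 Tdp1-/- stably carrying human TDP1, 400 per well, compound exposure in the absence of CPT (DMSO vehicle).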
HepG2 tox = qHTS for Inhibitors of TGF-b: Cytotox Counterscreen | HepG2 CAGA-GFP viability, ATP luminescence, 18 h | Potency, µM (highest dose often 46.1 µM), usual class: cytotoxic | 410,000 tested, 0.76% active | AID 588856, 2011
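CellTiter-Glo luminescence gave cytotoxicity after 18 hours at 37 degrees C. The cells were HepG2 CAGA-GFP in 1% FBS DMEM, stimulated with 500 pg/mL TGF-beta after compound addition. %Activity was normalised to no-cell wells (complete cell-killing) and DMSO (no toxicity), and curves were fitted and classified.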
HT1080NT lethal = qHTS for induction of synthetic lethality in tumor cells producing 2HG: qHTS for the HT-1080-NT fibrosarcoma cell line. 360,000 tested, 1.6% active. AID 686970, 2013. Potency, µM (series often up to 46.1 µM), most hits filed as cytotoxic. HT-1080-NT fibrosarcoma viability, CellTiter-Glo ATP luminescence, 48 h;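 further: NT is the 2HG producing partner of a matched IDH1 knockdown line; nearly all actives have a fitted effect of over 55% in size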
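HT-1080-NT fibrosarcoma cells (2HG-overproducing), 750 cells/well in RPMI with 5% FBS, dosed after 2 h and incubated 48 h at 37C. CellTiter-Glo luminescence normalized to DMSO and no-cell wells; concentration-response curves fitted and classed.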
TGFb inhibitor = qHTS for Inhibitors of TGF-b | Potency, µM (top dose mostly 46.1 µM), hits mostly inhibitors | 410,000 tested, 1.2% active | HepG2 CAGA-GFP TGF-b/SMAD3 reporter, GFP fluorescence, 18 h; TGF-beta stimulated, 500 pg/mL final; further: nearly all actives have a fitted effect of over 65% in size
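Inhibition of TGF-beta-driven CAGA-GFP reporter expression in HEPG2 cells is measured by cellular GFP fluorescence after 18 h stimulation with 500 pg/mL recombinant TGF-beta in 1% FBS medium at 37 degrees C.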
Hits are given with their value; - = inactive; ? = inconclusive; . = no result shown; [ ] = another dose, or the depositor's remark. The call rests on the fitted dose curve; in most records, active means well fitted curve in the direction sought with a large enough effect; inconclusive means small, poorly fitted or top-dose-only effect, or another doubt; inactive means no such curve, though single readings can be large; an effect the other way counts as inactive or inconclusive.

SMILES	DT40 TDP1 CPT	HT1080 IDH1KD tx	TDP1 cell noCPT	HepG2 tox	HT1080NT lethal	TGFb inhibitor
CSc1cccc(NC(=O)COc2ccccc2)c1	8.2µM	-	4.6µM	-	-	-
COC(=O)c1ccc(Cl)c(NC(=O)NC23CC4CC(CC(C4)C2)C3)c1	23µM	-	18µM	-	-	-
CCOC(=O)c1c(C)[nH]c(CCC(=O)Nc2c(Cl)cc(OC)cc2OC)c1C	?	.	?	-	.	-
Cc1ccc(-n2c(-c3ccccc3)nnc2-c2cccs2)cc1	?	-	-	-	-	-
O=C(O)C1(c2ccccc2)CCN(S(=O)(=O)c2ccc(Br)cc2)CC1	-	-	-	-	-	-
O=C(CNc1cccc(S(=O)(=O)N2CCOCC2)c1)Nc1ccc(C(F)(F)F)cc1	?	-	16.4µM	-	-	?
CCc1ccccc1NC(=O)N1CCC(CN2CCc3ccccc3C2)CC1	-	.	?	-	.	-
Cc1ccc(C(NC(=O)N2CCCCC2)=C(Cl)Cl)cc1F	13µM	-	-	-	-	-
COc1ncnc2c1oc1ccccc12	-	-	-	-	-	-
Cc1ccc(C(=O)CC(=O)c2ccccc2)cc1	?	-	?	-	-	-
C=C1CCC(OC(C)=O)C2(C)CCC3C(C)C(=O)OC3C12O (stereo unspecified)	-	-	-	-	-	-
NC(=O)c1cccc(-c2cc(Nc3ccc(OC(F)(F)F)cc3)ncn2)c1	?	-	15µM	-	-	?
CCC(=O)OCC(=O)Nc1ccc(OC)cc1[N+](=O)[O-]	-	-	-	-	-	-
O=c1c2ccccc2c2ccccc2c(=O)n1Nc1ccccc1	-	13µM	-	-	?	-
COc1ccccc1N(CC(=O)NCCSc1ccccc1)S(C)(=O)=O	-	-	-	-	-	-
Cc1cc(N2CCOCC2)nc2ccc(NC(=S)NCCC(C)C)cc12	18µM	?	21µM	-	-	-
CC(=O)c1cccc(NC(=O)Cc2ccc3c(c2)CCCC3)c1	?	-[9.24 µM]	?	-	?	-
COc1cc(/C=N/NC(=S)NC2CC3CC2C2C=CCC32)ccc1O (stereo unspecified)	?	?	15µM	-	18µM	?
COc1cc(C(=O)Oc2c(CN3CCOCC3)cc(Cl)c3cccnc23)cc(OC)c1OC	2.6µM	?	5.2µM	-	?	4µM
CCOC(=O)Cc1ccc(NC(=O)NCc2cccn2Cc2ccccc2)cc1	13µM	.	21µM	-	.	-
O=c1cc2c(c(-c3ccccc3)n1Cc1ccccc1)[C@@H](CCO)NC2	-	-	-	-	-	-
COc1ccccc1N(CC(=O)NCCSc1ccccc1)S(=O)(=O)c1ccccc1	?	-	18.4µM	-	-	-
COc1ccc(S(=O)(=O)Nc2cccnc2)cc1	-	-	-	-	-	-
CCN=c1scc(-c2ccc3c(c2)NC(=O)CO3)n1N=C1CCCC1	?	?	8.2µM	-	?	-
COc1ccc(C=O)cc1COc1ccc2c(c1)OCO2	3.7µM	23µM	4.6µM	-	?	-
SMILES	DT40 TDP1 CPT	HT1080 IDH1KD tx	TDP1 cell noCPT	HepG2 tox	HT1080NT lethal	TGFb inhibitor
Cc1ccc(Cl)cc1-c1cc(C(=O)NCc2cccc(Cl)c2)[nH]n1	18µM	?	?	-	?	?
COc1ccccc1NC(=O)CSc1ccc(-c2ccc(-n3cccn3)cc2)nn1	?	-	18µM	-	-	-
COc1ccc(-c2csc(C(C)(O)c3ccc(F)c(F)c3)n2)cc1 (stereo unspecified)	?	?	?	-	?	?
CCN(c1cccc(C)c1)S(=O)(=O)c1cn(CC(=O)OC)c2ccc([N+](=O)[O-])cc12	-	-	-	-	-	-
CCc1nnc(NC(=O)CSc2nnc(-c3ccccc3NC(=O)c3ccccc3)o2)s1	-	-[9.24 µM]	-	-	12.6µM	-
CC1Cc2cc(-c3csc(NC(=O)Cc4ccccc4)n3)ccc2N1S(C)(=O)=O (stereo unspecified)	16µM	?	10µM	-	?	?
Cc1ccc(C(=O)N2CCN(c3ccc(NC(=S)NC(=O)Cc4ccccc4)cc3)CC2)cc1	35µM	-	?	-	-	-
Cc1nn(C)c(C(=O)Nc2ccc(Br)cc2F)c1Br	-	-	-	-	-	-
Cc1ccc(C)c(CSC2=NCCN2S(=O)(=O)c2ccccc2)c1	18µM	-	16µM	-	-	?
CC(=O)c1ccc(N2CCN(S(=O)(=O)c3ccc4c(c3)CC(C)N4C(=O)C3CCC3)CC2)cc1 (stereo unspecified)	7.3µM	.	5.8µM	-	.	-
COc1ccc(Cn2c(O)c(/C=N/NC(=O)c3cccnc3)c3ccccc3c2=O)cc1	14.6µM	20.6µM	23.1µM	-	?	?
Cc1ccc(N(Cc2cc3ccccc3[nH]c2=O)C(=O)c2cccc(Cl)c2)cc1	?	.	?	-	.	-
O=C1C(Nc2ccccc2)=C(N2CCCCC2)C(=O)c2ccccc21	18µM	?	9.2µM	-	?	-
O=C(CCC(=O)Nc1ccc(Br)cc1)N/N=C/c1ccc(F)cc1	-	-	-	-	-	-
Cc1ccc(CNC(=O)Cn2c3ncccc3c(=O)n2-c2ccc(C)cc2)cc1	20.6µM	.	?	-	.	-
Cc1cc(=O)oc2c(C(=O)/C=C\c3cccs3)c(O)ccc12	?	21µM	?	-	?	-
CCCc1nc2cc(C)c(Br)c(C)n2c1Cc1ccsc1	11.6µM	-	18.4µM	.	?	.
COCC(=O)O[C@]1(CCN(C)CCCc2nc3ccccc3[nH]2)CCc2cc(F)ccc2[C@@H]1C(C)C	21µM	?	16µM	11µM	?	13µM
Cc1ccc2nc(-c3ccccn3)c(Nc3ccc(F)cc3)n2c1	2.1µM	.	2.3µM	-	.	-
CCc1c(C)c(C#N)c2nc3ccccc3n2c1-n1nc(C)cc1C	-	-	?	-	-	-

Screens from PubChem.
